Assay [1] in a line: NS1 protein of Zika virus - qHTS assay to identify small molecule inhibitors in human HEK 293 cells (AID 1347053). Further: series mostly up to about 46 µM; nearly all actives have a fitted effect of over 55% in size. Summed up: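 HEK 293; 20 h pre-culture, 37 C/5% CO2; cpd 1 h pre-infection; ZIKV MR766, MOI = 0.5, 24 h, 37 C; TR-FRET NS1 readout (two anti-NS1 Abs); norm. to no-virus vs infected.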
In general terms: Quantitative high-throughput screening tests each substance at several concentrations.

For assay [2], the target named is Parathyroid hormone/parathyroid hormone-related peptide receptor (Homo sapiens) (UniProt Q03431). The experiment in a line: qHTS for PTHR1 Agonists: Optimization Screen against the NCGC LOPAC library (AID 1347079).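 Further: GloSensor cAMP luminescence in HEK-293 GP2 cells expressing human PTHR1 with IBMX.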 Summed up: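 Compounds were tested across a qHTS titration. PTHR1-expressing GP2 cells report cAMP rises via GloSensor luminescence after 1 hr compound exposure at 37C with IBMX present.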

A short description of assay [3]: qHTS of pediatric cancer cell lines to identify multiple opportunities for drug repurposing: Primary screen for NB-EBc1 cells (AID 1347095). Further: potency means the concentration at half of the fitted maximal effect. A digest of the protocol:
(§1)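 Cells plated at 500-1,000/well in growth medium, compounds added after 5 h. MIPE tested at 11 points (from 0.78 nM), NPC at 8 points (from 0.59 nM). CellTiter-Glo luminescence after 48 h; concentration-response curves from primary screen.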

A short description of assay [4]: qHTS of pediatric cancer cell lines to identify multiple opportunities for drug repurposing: Primary screen for U-2 OS cells (AID 1347096). Further: nearly all actives have a fitted effect of over 50% in size. Further: potency means the concentration at half of the fitted maximal effect. A digest of the protocol: (§2)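 Cells (500-1,000/well) in growth media were settled 5 h at 37 degrees C, then given compounds for 48 h. Viability was read as CellTiter-Glo luminescence. Primary runs used MIPE at 11 points (0.78 nM-46 µM) and NPC at 8 points (0.59 nM-46 µM); follow-ups used 11 points.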

A short description of assay [5]: qHTS of pediatric cancer cell lines to identify multiple opportunities for drug repurposing: Primary screen for LAN-5 cells (AID 1347100). A digest of the protocol:
as §2

Assay [6] can be described thus: qHTS of pediatric cancer cell lines to identify multiple opportunities for drug repurposing: Primary screen for TC32 cells (AID 1347089). Further: nearly all actives have a fitted effect of over 60% in size. Summed up: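 TC32 cells, 500-1,000/well in growth medium, compound-treated 48 h at 37 °C; viability from CellTiter-Glo luminescence. Primary screen: MIPE 11-point (0.78 nM–46 µM final), NPC 8-point (0.59 nM–46 µM final); confirmatory at 11-point dilutions.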

A short description of assay [7]: qHTS of pediatric cancer cell lines to identify multiple opportunities for drug repurposing: Primary screen for DAOY cells (AID 1347090). Further: series mostly up to about 46 µM; nearly all actives have a fitted effect of over 55% in size. A digest of the protocol: (§3)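 Eight- or eleven-point concentration series, 48 h treatment at 37 degrees C in growth media; readout CellTiter-Glo luminescence. Potency and efficacy were taken from the concentration-response curves.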

The nature of assay [8]: qHTS of pediatric cancer cell lines to identify multiple opportunities for drug repurposing: Primary screen for SJ-GBM2 cells (AID 1347091). Further: potency means the concentration at half of the fitted maximal effect. A digest of the protocol: as §3
A short description of assay [9]: qHTS of pediatric cancer cell lines to identify multiple opportunities for drug repurposing: Primary screen for A673 cells (AID 1347092). Further: nearly all actives have a fitted effect of over 45% in size. Further: potency means the concentration at half of the fitted maximal effect. A digest of the protocol:
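A673 cells (500-1,000 cells/well) were treated 48 hours at 37 degrees C with compounds at 11-point (0.78 nM to 46 µM) or 8-point (0.59 nM to 46 µM) dilutions. Viability read by CellTiter-Glo luminescence; concentration-response curves fitted.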

Assay [10] in a line: qHTS of pediatric cancer cell lines to identify multiple opportunities for drug repurposing: Primary screen for SK-N-MC cells (AID 1347093). Further: potency means the concentration at half of the fitted maximal effect. Summed up: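 Metabolically active cells were quantified by ATP-dependent luminescence (CellTiter-Glo, 15 min at room temperature) following 48 h treatment. Cells had been plated at 500-1,000 per well and settled for 5 h beforehand.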
The nature of assay [11]: qHTS of pediatric cancer cell lines to identify multiple opportunities for drug repurposing: Primary screen for BT-37 cells (AID 1347094). Further: series mostly up to about 57 µM. Summed up:
as §1

Assay [12] is described as follows: qHTS of pediatric cancer cell lines to identify multiple opportunities for drug repurposing: Primary screen for Saos-2 cells (AID 1347097). Further: nearly all actives have a fitted effect of over 40% in size. Further: potency means the concentration at half of the fitted maximal effect. A digest of the protocol: as §1
The nature of assay [13]: qHTS of pediatric cancer cell lines to identify multiple opportunities for drug repurposing: Primary screen for SK-N-SH cells (AID 1347098).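 Further: DMSO served as neutral control and bortezomib at 2.3 µM as positive control; nearly all actives have a fitted effect of over 65% in size.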 Summed up: (§4)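 Cells (500-1,000/well) rested 5 h, then received compounds for 48 h; metabolically active cells were measured by CellTiter-Glo luminescence. Final concentrations spanned up to 46 µM (MIPE, 11-point) or 0.59 nM-46 µM (NPC, 8-point) in primary screens, 11-point in follow-ups.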

The nature of assay [14]: qHTS of pediatric cancer cell lines to identify multiple opportunities for drug repurposing: Primary screen for NB1643 cells (AID 1347099). Further: nearly all actives have a fitted effect of over 50% in size. Further: potency means the concentration at half of the fitted maximal effect. Summed up:
as §1

The nature of assay [15]: qHTS of pediatric cancer cell lines to identify multiple opportunities for drug repurposing: Primary screen for BT-12 cells (AID 1347101). Further: nearly all actives have a fitted effect of over 25% in size. Summed up:
as §4

The target of assay [16] is Atrial natriuretic peptide receptor 2 (Homo sapiens) (UniProt P20594). Description: Natriuretic polypeptide receptor (hNpr2) antagonism - Pilot subtype selectivity assay (AID 1347050; calls by dose curve). Summed up:
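cGMP-sensor HEK293/hNpr2 cells; 2% GloSensor reagent 2 h RT; compounds 30 min; baseline luminescence read; 1 nM hNppC agonist 20 min RT; final luminescence read by CCD camera. Antagonism = reduced post-agonist signal.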

Assay [17] concerns the target T1, Tyrosine-protein phosphatase non-receptor type substrate 1 (Homo sapiens) + Leukocyte surface antigen CD47 (Homo sapiens) (UniProt P78324+Q08722). The experiment in a line: CD47-SIRPalpha protein protein interaction - LANCE assay qHTS validation (AID 1347057; active means well fitted curve in the direction sought with a large enough effect in the signal ratio, with a control signal flat, not every such curve was filed as active; the % refers to the signal ratio; further: series mostly up to about 38 µM). Summed up: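 First, His-tagged CD47 and Eu-labelled anti-His antibody met the compound for 30 min; next, site-specifically biotinylated SIRPalpha was added for 30 min; finally streptavidin-APC was added before reading the TR-FRET ratio.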
On the technique in general: TR-FRET usually uses a lanthanide donor and a delayed reading to cut background.

For assay [18], the target named is T1, Tyrosine-protein phosphatase non-receptor type substrate 1 (Homo sapiens) + Leukocyte surface antigen CD47 (Homo sapiens). Description: CD47-SIRPalpha protein protein interaction - Alpha assay qHTS validation (AID 1347059).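 Further: bead proximity luminescence from CD47 binding SIRPalpha after compound preincubation with SIRPalpha.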 Summed up: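 Soluble extracellular domains: Avi-tag biotinylated SIRPalpha (25 nM) preincubated 30 min RT with compound, then 6His-CD47 (12.5 nM) 30 min; Ni-NTA acceptor and streptavidin donor beads (10 ug/mL) 30 min, AlphaScreen read. PBS pH 7.4, 0.05% IGEPAL.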

The target is the same in assay [19]. The experiment in a line: CD47-SIRPalpha protein protein interaction - HTRF assay qHTS validation (AID 1347058; active means well fitted curve in the direction sought with a large enough effect in the signal ratio, not every such curve was filed as active; the % refers to the signal ratio; further: series mostly up to about 38 µM). A digest of the protocol:
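TR-FRET read (Ch1/Ch2 ratio) of soluble extracellular CD47 and Avi-biotinylated SIRPalpha domains in PBS pH 7.4 with 0.05% IGEPAL; 7-point compound titration. Sequential 30 min room-temperature steps; non-biotinylated SIRPalpha as control inhibitor.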

The target in assay [20] is Atrial natriuretic peptide receptor 1 (Homo sapiens) (UniProt P16066). Description: Natriuretic polypeptide receptor (hNpr1) antagonism - Pilot screen (AID 1347049; calls by dose curve;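 further: agonist-evoked cGMP luminescence read 20 min after hNppA addition; series mostly up to about 58 µM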). A digest of the protocol:
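HEK293 cells co-expressing hNpr1 and the GloSensor pGS-40F cGMP luciferase sensor were preloaded with 2% GloSensor reagent for 2 h. Compounds were added for 30 min at room temperature, then cells were stimulated with 0.1 nM hNppA for 20 min before luminescence readout.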

Records with an inconclusive call do not appear. Calls of active or inactive are those of the source. Unless noted, the call rests on the fitted dose curve; in most records, active means well fitted curve in the direction sought with a large enough effect; inconclusive means small, poorly fitted or top-dose-only effect, or another doubt; inactive means no such curve, though single readings can be large; an effect the other way counts as inactive or inconclusive.

T1 sequence (P78324 whole entry, looked up): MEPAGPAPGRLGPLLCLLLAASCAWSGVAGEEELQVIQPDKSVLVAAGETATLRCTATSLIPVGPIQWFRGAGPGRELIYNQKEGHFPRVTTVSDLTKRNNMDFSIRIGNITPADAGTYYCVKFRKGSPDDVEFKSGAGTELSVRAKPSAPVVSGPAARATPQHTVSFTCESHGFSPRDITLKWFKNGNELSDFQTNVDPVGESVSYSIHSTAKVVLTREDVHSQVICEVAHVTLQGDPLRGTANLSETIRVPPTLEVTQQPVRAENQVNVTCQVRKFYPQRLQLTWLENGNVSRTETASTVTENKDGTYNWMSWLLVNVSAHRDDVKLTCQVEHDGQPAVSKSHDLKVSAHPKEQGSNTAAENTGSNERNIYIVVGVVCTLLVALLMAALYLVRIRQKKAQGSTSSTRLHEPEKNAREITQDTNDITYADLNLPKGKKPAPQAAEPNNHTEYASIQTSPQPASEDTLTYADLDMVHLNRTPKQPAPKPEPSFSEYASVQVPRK
T1 sequence (Q08722 whole entry, looked up): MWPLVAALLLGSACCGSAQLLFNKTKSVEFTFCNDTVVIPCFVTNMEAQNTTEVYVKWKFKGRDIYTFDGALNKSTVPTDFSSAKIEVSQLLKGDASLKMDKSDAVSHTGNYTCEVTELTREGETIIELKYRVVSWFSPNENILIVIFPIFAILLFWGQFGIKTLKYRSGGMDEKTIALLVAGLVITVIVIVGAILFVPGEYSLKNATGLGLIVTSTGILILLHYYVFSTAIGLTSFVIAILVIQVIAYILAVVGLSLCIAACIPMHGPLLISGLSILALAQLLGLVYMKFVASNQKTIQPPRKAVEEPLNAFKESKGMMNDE
Chain of Parathyroid hormone/parathyroid hormone-related peptide receptor (Homo sapiens) (Q03431 whole entry, looked up): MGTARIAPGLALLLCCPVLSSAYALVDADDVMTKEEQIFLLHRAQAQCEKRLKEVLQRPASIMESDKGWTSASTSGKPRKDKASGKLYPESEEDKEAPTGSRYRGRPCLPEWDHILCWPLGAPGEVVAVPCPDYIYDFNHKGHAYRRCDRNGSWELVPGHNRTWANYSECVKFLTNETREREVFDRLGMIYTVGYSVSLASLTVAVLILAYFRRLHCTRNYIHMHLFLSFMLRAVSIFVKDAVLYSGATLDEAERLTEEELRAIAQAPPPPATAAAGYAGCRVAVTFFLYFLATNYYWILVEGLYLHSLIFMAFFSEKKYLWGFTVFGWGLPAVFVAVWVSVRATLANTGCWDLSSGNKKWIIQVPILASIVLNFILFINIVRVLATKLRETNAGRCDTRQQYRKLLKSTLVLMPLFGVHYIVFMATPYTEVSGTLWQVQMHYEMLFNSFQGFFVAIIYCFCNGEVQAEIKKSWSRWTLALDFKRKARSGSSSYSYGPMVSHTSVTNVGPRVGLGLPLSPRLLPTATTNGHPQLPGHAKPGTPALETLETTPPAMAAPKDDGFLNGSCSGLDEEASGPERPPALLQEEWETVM
Chain of Atrial natriuretic peptide receptor 2 (Homo sapiens) (P20594 whole entry, looked up): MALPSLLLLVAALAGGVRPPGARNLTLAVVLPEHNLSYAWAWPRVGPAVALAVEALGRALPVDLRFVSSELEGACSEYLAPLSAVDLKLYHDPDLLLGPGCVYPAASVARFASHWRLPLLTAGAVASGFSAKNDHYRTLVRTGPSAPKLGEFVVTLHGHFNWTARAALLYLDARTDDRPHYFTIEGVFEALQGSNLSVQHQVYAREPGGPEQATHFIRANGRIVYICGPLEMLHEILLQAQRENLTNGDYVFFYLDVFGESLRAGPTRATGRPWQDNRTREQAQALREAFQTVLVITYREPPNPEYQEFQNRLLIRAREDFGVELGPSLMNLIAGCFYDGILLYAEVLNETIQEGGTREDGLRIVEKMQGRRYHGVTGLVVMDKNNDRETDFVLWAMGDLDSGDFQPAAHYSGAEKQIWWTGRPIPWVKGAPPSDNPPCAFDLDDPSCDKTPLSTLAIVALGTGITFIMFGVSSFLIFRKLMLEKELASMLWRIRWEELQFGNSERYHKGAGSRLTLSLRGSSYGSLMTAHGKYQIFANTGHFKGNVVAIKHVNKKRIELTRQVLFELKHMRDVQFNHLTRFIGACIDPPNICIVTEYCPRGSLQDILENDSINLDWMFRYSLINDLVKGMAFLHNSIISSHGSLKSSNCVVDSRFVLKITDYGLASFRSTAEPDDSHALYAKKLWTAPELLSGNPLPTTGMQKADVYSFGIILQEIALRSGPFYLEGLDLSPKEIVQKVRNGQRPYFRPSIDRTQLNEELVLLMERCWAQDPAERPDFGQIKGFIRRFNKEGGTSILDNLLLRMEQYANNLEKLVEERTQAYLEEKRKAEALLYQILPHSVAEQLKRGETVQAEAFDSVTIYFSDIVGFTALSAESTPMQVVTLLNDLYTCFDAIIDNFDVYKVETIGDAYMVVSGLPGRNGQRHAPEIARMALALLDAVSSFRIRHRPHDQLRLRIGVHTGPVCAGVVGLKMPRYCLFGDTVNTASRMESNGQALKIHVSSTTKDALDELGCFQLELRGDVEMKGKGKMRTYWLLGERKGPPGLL
Chain of Atrial natriuretic peptide receptor 1 (Homo sapiens) (P16066 whole entry, looked up): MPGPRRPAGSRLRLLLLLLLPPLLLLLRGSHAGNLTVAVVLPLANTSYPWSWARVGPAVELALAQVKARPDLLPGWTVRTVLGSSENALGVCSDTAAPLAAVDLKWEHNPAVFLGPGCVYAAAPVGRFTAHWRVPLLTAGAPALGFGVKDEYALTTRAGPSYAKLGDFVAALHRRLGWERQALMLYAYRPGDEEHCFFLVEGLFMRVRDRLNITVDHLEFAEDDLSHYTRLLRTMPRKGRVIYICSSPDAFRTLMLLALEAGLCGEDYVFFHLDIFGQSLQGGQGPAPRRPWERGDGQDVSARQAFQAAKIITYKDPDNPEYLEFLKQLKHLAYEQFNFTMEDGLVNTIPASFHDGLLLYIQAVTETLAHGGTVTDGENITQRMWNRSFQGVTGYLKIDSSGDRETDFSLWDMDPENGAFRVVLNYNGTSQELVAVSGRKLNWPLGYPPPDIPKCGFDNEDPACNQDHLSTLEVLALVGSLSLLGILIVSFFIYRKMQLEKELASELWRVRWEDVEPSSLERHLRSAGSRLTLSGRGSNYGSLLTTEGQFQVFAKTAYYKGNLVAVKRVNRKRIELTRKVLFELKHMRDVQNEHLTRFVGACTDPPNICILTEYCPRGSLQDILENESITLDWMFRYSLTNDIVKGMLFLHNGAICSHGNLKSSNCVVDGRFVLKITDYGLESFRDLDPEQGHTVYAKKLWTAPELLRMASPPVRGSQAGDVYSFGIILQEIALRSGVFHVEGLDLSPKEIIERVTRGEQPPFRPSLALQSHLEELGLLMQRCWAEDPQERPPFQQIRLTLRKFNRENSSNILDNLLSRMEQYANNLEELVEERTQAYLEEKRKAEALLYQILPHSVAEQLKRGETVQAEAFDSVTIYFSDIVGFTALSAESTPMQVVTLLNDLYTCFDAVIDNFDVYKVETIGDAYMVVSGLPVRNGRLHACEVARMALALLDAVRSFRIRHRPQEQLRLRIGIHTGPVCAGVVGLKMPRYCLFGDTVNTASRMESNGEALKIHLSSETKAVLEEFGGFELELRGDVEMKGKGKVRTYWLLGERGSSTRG

In the case of `CNCCC(Oc1ccc(C(F)(F)F)cc1)c1ccccc1` (centres undefined), the Potency entry in assay [1], in assay [2], in [3], in assay [4] and in assay [5] was “inactive” each time.

As to `COc1ccc(S(=O)(=O)Nc2nnc(CC(C)C)s2)cc1`, the Potency result in [1], in assay [6], in [7], in assay [8], in assay [9] and in [10] was “inactive” in each case. Besides, the Potency entry in assay [11], in [3], in assay [4], in assay [12], in assay [13] and in assay [14] was “inactive” throughout. Besides, the Potency result in assay [5] and in [15] was “inactive” each time.

Turning to `CC(O)CN(CCN(CC(C)O)CC(C)O)CC(C)O` (centres undefined), the Potency result in assay [1], in assay [6], in assay [7], in [8], in assay [9] and in [10] was “inactive” throughout. The Potency result in assay [11], in [3], in assay [4], in assay [12], in [13] and in assay [14] was “inactive” each time. For the same molecule, the Potency entry in assay [5] and in [15] was “inactive” each time.

As for `O=c1cc[nH]c(=S)[nH]1`, the Potency result in assay [1], in assay [6], in [7], in [8], in [11] and in assay [3] was “inactive” throughout. For the same molecule, the Potency result in [4], in [12], in assay [13], in assay [5] and in [15] was “inactive” throughout. The Potency was 0.001 µM (active) in [9], 2.66 µM (active) in assay [10] and 0.001 µM (active) in assay [14].

On to `CNC(=O)Oc1ccc2c(c1)[C@]1(C)CCN(C)[C@@H]1N2C`, for which the Potency result in assay [16], in [1], in assay [2], in assay [6], in assay [7] and in [8] was “inactive” each time. For the same molecule, the Potency entry in assay [9], in assay [10], in [11], in assay [3], in assay [4] and in assay [12] was “inactive” throughout. Besides, the Potency result in assay [13], in assay [14], in assay [5] and in assay [15] was “inactive” each time. The outcome in assay [17] and in [18] was inactive.

With `Cc1c(O)cccc1C(=O)N[C@@H](CSc1ccccc1)[C@H](O)CN1C[C@H]2CCCC[C@H]2C[C@H]1C(=O)NC(C)(C)C`, the Potency entry in [1] was “inactive”. Besides, the result in [17], in assay [19] and in [18] was inactive. Also, the Potency in [8] was 21.1 µM (active); in assay [10] it was 26.6 µM (active); in assay [4] it was 21.1 µM (active); in assay [12], 26.6 µM (active).

`C[C@H]1O[C@@H](n2cc(F)c(=O)[nH]c2=O)[C@H](O)[C@@H]1O`: the Potency entry in assay [1], in assay [6], in assay [7], in assay [8], in assay [9] and in assay [11] was “inactive” throughout. Besides, the Potency entry in assay [4], in assay [12], in assay [13], in [14], in assay [5] and in assay [15] was “inactive” each time. Also, the outcome in [17], in [19] and in assay [18] was inactive. In addition, the Potency in assay [3] is 2.99 µM (active).

For the molecule `Cc1cc(N)c2ccccc2[n+]1CCCCCCCCCC[n+]1c(C)cc(N)c2ccccc21`, the result in assay [20], in [17] and in assay [18] was inactive. For the same molecule, the Potency result in assay [16] and in assay [2] was “inactive” throughout.

(Values after PubChem BioAssay (NCATS).)
